High-throughput results from PubChem.
GPR151 ag = activators of human GPR151, primary screen, cell-based, PathHunter beta-arrestin, luminescence; G-protein coupled receptor 151 (Homo sapiens), Q8TDV0; PathHunter beta-arrestin GPR151 cells; activation, % at 11.2 µM; 650,000 tested, 1% active; AID 1508602, 2020; in the data active = activation above about 4.9%;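 also: 0% = median of compound wells and 100% = cells with positive control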
FBW7 act = FBW7 E3 ligase activators, primary screen, biochemical, AlphaScreen, human; F-box/WD repeat-containing protein 7 (Homo sapiens), Q969H0; normalized activity (activation), % at 26.1 µM; 650,000 tested, 0.13% active; AlphaScreen FBW7–phospho-cyclin E peptide binding, activator screen; in the data active = normalized activity above about 1.9%;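 also: purified mutant Fbw7 with reduced substrate affinity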
TEAD-YAP block = TEAD-YAP interaction inhibition, primary screen, TEAD-YAP interaction inhibitor project, luminescence, HEK-TIYL cells; TEAD-Gal4/YAP UAS-luciferase luminescence; inhibition, % at 9.12 µM; 640,000 tested, 1.4% active; in the data active = inhibition above about 32%;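 also: 0% = median of test compound wells and 100% = reference inhibitor wells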
MITF inh = MITF inhibitors, primary screen, biochemical, AlphaScreen, human; inhibition, % at 2.6 µM; Microphthalmia-associated transcription factor (Homo sapiens), O75030; AID 1259374, 2018; AlphaScreen MITF homodimerization, bead proximity signal; 650,000 tested, 0.91% active; in the data active = inhibition above about 50%;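 also: 0% = vehicle wells with protein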
Target sequence (O75030 whole entry, looked up): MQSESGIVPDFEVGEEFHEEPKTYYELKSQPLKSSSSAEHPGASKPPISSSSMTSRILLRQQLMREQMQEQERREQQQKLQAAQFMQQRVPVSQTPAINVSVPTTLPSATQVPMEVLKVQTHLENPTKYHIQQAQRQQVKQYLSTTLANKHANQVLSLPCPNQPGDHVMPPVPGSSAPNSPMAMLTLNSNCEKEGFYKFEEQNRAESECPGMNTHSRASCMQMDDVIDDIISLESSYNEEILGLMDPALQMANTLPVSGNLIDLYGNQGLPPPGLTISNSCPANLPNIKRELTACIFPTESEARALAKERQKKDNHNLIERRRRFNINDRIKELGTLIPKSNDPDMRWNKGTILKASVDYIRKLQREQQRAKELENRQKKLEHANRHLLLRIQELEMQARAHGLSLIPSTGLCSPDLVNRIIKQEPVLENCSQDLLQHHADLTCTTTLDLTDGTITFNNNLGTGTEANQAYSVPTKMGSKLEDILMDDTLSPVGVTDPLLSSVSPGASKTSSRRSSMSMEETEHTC
Starred values were filed as active, the others as inactive; / = no result shown; ! = a repeat was not active. In the library only some 3.4% were active in any assay of this set; here they are far more common.

SMILES	GPR151 ag	FBW7 act	TEAD-YAP block	MITF inh
CC1=NN(c2ccc(Cl)cc2)C(=O)/C1=C/c1ccccc1[N+](=O)[O-]	1.1	-0.6	0.6	-4.0
Cc1ccc(CNc2cc(C)nc(-n3nc(C)cc3C)n2)cc1	-2.2	-0.1	66.6*	-5.5
Cc1nc2ccccc2n1CC1CCN(C(=O)Nc2ccccc2)CC1	0.8	-0.1	-0.6	43.4
Cc1cccc(/C=N\NC(=O)c2ccc([N+](=O)[O-])cc2)c1O	-1.4	-0.7	61.7*	-6.9
COc1ccc(/C(C)=N/Nc2nc3ccccc3[nH]2)c(O)c1	0.0	-1.0	-6.2	38.9
Cc1csc(NC(=O)C(Cc2c[nH]c3ccccc23)NC(=O)OC(C)(C)C)n1 (centres undefined)	-1.2	0.3	40.6*	12.2
Cn1c(=NC(=O)c2ccc([N+](=O)[O-])o2)sc2ccccc21	2.3	0.1	-30.0	6.2
O=C(O)c1ccccc1C(=O)Nc1ccc(Oc2cccc3ccccc23)cc1	1.8	-0.1	82.0*	10.2
COC(=O)c1c(NC(=O)c2ccc(S(=O)(=O)N(C)C)cc2)sc2c1CCN(C(C)=O)C2	0.6	0.0	4.0	6.6
CC(C)(C)C1(C)OC(=O)C(=Cc2ccc(Br)o2)C(=O)O1 (centres undefined)	-0.3	-0.2	-11.3	69.0*
COCC(=O)NC(c1ccccc1)c1cc(Cl)c2cccnc2c1O (centres undefined)	-0.4	-0.4	24.5	27.3
COc1ccc(-c2cccc3cnc(NC4CCC(C(=O)N5CCCC5)CC4)nc23)cc1F (centres undefined)	-2.5	1.7	82.9*!	8.7
Clc1ccc(-c2cnc3ccc(NCCc4cccnc4)nn23)cc1	0.7	-0.2	51.6*	-5.7
Cc1c(C(=O)O)ccc2c1N[C@@H](c1cccc(Cl)c1)[C@H]1CC=C[C@@H]21	-0.2	-0.6	-0.5	76.5*
Cc1ccc(C(=O)Nc2sc(C)c(C)c2C(N)=O)cc1I	-0.1	0.1	-24.8	1.9
Nc1nc(CC23CC4CC(CC(C4)C2)C3)cs1	1.1	-0.2	7.4	-5.5
Cc1nc2ccccc2n1C(F)(F)C(F)F	2.1	-0.1	-0.4	-9.6
COc1cccc(NC(=O)C2C3C=CC4(O3)C2C(=O)N(Cc2ccccc2F)C4C(=O)NC2CCCCC2C)c1 (centres undefined)	-1.0	0.1	0.1	-4.7
O=c1ccc(-c2cccs2)nn1C[C@H]1CCCN1	-1.1	-0.1	4.6	-10.9
CC(C)CC(=O)Nc1ccc(-c2cn3ccccc3n2)cc1	-3.0	0.0	40.6*	6.7
Cc1nn(C)c(C)c1-c1cc(NCc2ccccc2)nc(N)n1	0.4	-0.1	1.3	7.7
CCOc1ccc(N2C(=O)c3ccc(Oc4ccc(NC(=O)CSc5ccc(Br)cc5)cc4)cc3C2=O)cc1	-0.9	0.1	9.9	4.3
N#C/C(=C1/Nc2ccccc2S1)c1ccnc(OCc2ccc(CN3CCOCC3)cc2)n1	2.6	0.2	86.2*	17.6
CC(C)c1ccc(/C=N/Nc2ncnc3nc[nH]c23)cc1	-0.2	-0.2	52.1*	6.8
CC(C)[C@@H]1NC(=O)[C@H]2CN(C(=O)c3ccc(Cl)cc3)CCN2C1=O	2.2	0.2	-1.9	-1.0
SMILES	GPR151 ag	FBW7 act	TEAD-YAP block	MITF inh
O=C(Oc1c(Br)cc(Cl)c2cccnc12)N1CCCCC1	-0.5	0.0	-10.7	-11.6
CCOC(=O)C(C#N)C(=O)c1ccc(N2C(=O)c3ccccc3C2=O)cc1 (centres undefined)	3.0	-0.1	0.3	-9.5
CCC(C)c1ccccc1OCC(O)CNC1CCCC1 (centres undefined)	-0.3	1.2	5.2	33.6
CC1=NN(c2ccccc2)C(=O)/C1=C/c1cccn1-c1ccccc1	-0.7	-1.3	-43.8	64.2*
O=C(Cn1nnnc1CN1CCCCCC1)N1CCC[C@H]1CO	-0.5	0.0	-0.9	-13.4
N#CC1=C(N)Oc2ccc3ccc(O)cc3c2C1c1cccnc1 (centres undefined)	-0.4	-0.1	3.9	1.3
Cc1cc(Nc2ccc(Br)cc2)nc(-n2nc(C)cc2C)n1	0.3	0.6	64.1*	3.6
COC(=O)Nc1ccc(C(C)(C)C)cc1[N+](=O)[O-]	-1.9	0.5	-4.6	13.9
O=C1NC(=S)N(c2cccc(Cl)c2)C(=O)/C1=C/c1ccc(O)cc1	-0.6	0.1	2.3	19.4
CCOC(=O)N1CCc2c(sc(NC(=O)c3ccccc3)c2C#N)C1	0.9	0.3	51.0*	10.5
O=C(OCC(=O)c1ccc(Br)s1)c1ccc(Br)o1	1.8	0.2	-2.5	5.6
CCC(C)c1ccc(N2C(=O)c3ccccc3NC2c2ccc(OCc3ccccc3)cc2)cc1 (centres undefined)	1.0	0.5	-46.0	8.0
COc1cc(OC)c(OC)cc1CN1CCN(c2ccccc2OC)CC1	-0.5	-0.1	5.8	38.3
C/C(=N\NC(=O)c1cc(-c2ccc(CC(C)C)cc2)n[nH]1)c1ccncc1	-0.8	0.0	67.2*	0.4
COc1ccc(CCNC(=O)c2nnn(-c3ccc4c(c3)OCCO4)c2N)cc1OC	0.7	0.0	64.8*	4.8
COc1cc(CC(=O)N2CCc3nc(N4CCCC4)[nH]c(=O)c3C2)cc(OC)c1OC	-0.1	0.1	2.7	4.9
COc1ccc(/C=c2\sc3nc4ccccc4n3c2=O)c(OC)c1OC	2.2	0.0	2.3	6.9
Cc1ncn(-c2ccc(Nc3ncc4cccc(-c5cccc(N6CCOCC6)c5)c4n3)cc2)n1	0.4	0.0	39.4*	16.2
CCOC(=O)c1cccc2c1NC(c1ccc(C(=O)O)cc1)C1CC=CC21 (centres undefined)	-0.1	-1.7	8.0	82.9*
COc1cc2nc3c4ccccc4n(C(C)C)c3nc2cc1OC	-1.8	3.7*	1.7	-49.0
Cc1ccc(NC(=O)/C(C#N)=C\c2ccccc2O)cc1	-0.6	-0.1	29.9	9.1
Fc1ccc(-c2cc(N3CCC4(CC3)OCCO4)nc(-c3ccccn3)n2)cc1	-0.6	-0.1	15.2	9.2
CC(C)(C)NC(=O)CN1N=C(c2ccccc2)Cn2c(cc3ccccc32)C1=O	-0.7	0.0	-1.9	-14.2
COc1ccc(N(C)S(=O)(=O)c2cc(Br)cc3c2N(C(C)=O)CC3)c(OC)c1	-0.9	0.0	56.1*	-7.8
CCOC(=O)N1CCc2c(sc(NC(=O)c3ccccc3Br)c2C#N)C1	4.7	-0.1	53.3*	-3.9
COc1cc(C(Nc2cc(C)ccn2)c2ccc3ccc(C)nc3c2O)cc(OC)c1OC (centres undefined)	0.9	-0.2	67.6*	20.8
CCOC(=O)N1CCc2c(sc(NCc3cccc(OC)c3OC)c2C(=O)Nc2ccc(OC)cc2OC)C1	-0.4	-0.5	36.9*	30.6
COc1ccc(OC)c(CC(=O)N2CCc3nc(N4CCCCC4)[nH]c(=O)c3C2)c1	0.6	-0.1	49.8*	-2.0
CCN1C(=O)/C(=C2/C=Cc3ccccc3N2CC)SC1=Nc1ccccc1	3.3	-0.2	-6.8	21.1
OC1CCC(Nc2nc(NC3CCN(Cc4ccccc4)CC3)c3ncn(-c4ccccc4)c3n2)CC1 (centres undefined)	-0.1	0.0	42.1*	-2.3
